AmpC no deterg – qHTS Inhibitors of AmpC Beta-Lactamase (assay without detergent). AmpC nitrocefin hydrolysis, absorbance 480 nm, 0.0001% Triton. Potency, µM (doses to about 57.1 µM), for the others: at the highest dose activity change, negative = inhibition, usual class: inhibitors. 330,000 tested, 0.52% active;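 also: plate controls were no compound for no effect and no enzyme for full effect; nearly all actives have a fitted effect of over 20% in size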
Target sequence (P00811 whole entry, looked up): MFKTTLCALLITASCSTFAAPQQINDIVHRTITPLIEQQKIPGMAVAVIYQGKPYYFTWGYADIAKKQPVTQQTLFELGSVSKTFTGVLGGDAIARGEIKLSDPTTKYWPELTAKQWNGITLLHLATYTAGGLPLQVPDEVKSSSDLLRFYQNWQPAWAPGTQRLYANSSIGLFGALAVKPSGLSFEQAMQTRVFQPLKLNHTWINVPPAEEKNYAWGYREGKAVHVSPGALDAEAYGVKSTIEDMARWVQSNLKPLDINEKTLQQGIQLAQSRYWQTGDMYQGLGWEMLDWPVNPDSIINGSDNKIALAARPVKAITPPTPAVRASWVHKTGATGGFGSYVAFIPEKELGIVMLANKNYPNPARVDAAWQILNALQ
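20 mM phosphate pH 7.0 + 0.01% (detergent screen) or 0.0001% Triton X-100; 5.3 nM AmpC reagent; cpd preinc 15 min RT; nitrocefin (800 uM stock) to start; A480 q20 s × 4 min; Activity was normalised to no-enzyme and no-compound control wells.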
Sm TGR block – qHTS Assay for the Inhibitors of Schistosoma Mansoni Peroxiredoxins; Schistosoma mansoni thioredoxin glutathione reductase (TGR), Q962Y6; 360,000 tested, 3% active; purified TGR, DTNB reduction, TNB absorbance 405 nm; Potency, µM (top dose mostly 114 µM), inactives show at the top dose activity change, negative = inhibition, hits mostly inhibitors; also: nearly all actives have a fitted effect of over 60% in size
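TGR 20 nM + NADPH 100 uM (dispensed conc.), cpd preinc 15 min RT; start with NADPH (500 uM addition) then DTNB (15 mM addition). Kinetic TNB absorbance, 405 nm filter. Four-parameter Hill fit across titration.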
AmpC inh detg – qHTS Inhibitors of AmpC Beta-Lactamase (assay with detergent); P00811; AmpC hydrolysis of nitrocefin, absorbance 480 nm, 0.01% Triton; Potency, µM (titrated, usually from 114 µM), for inactives: at the top dose activity change, negative = inhibition, most hits filed as inhibitors; 370,000 tested, 0.041% active; AID 485294, 2010;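 also: 0% = no-compound wells and -100% = no-enzyme wells; nearly all actives have a fitted effect of over 25% in size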
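20 mM phosphate pH 7.0 + 0.01% (detergent screen) or 0.0001% Triton X-100; 5.3 nM AmpC reagent; cpd preinc 15 min RT; nitrocefin (800 uM stock) to start; A480 q20 s × 4 min; Activity was normalised to no-enzyme and no-compound control wells.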
* marks the source's active call; other numbers are inactive results; ? = inconclusive; . = no result given. In the library only some 3.3% were active in any assay of this set; here they are far more common. Calls follow the shape of the dose curve; as a rule, active = well fitted curve in the direction sought with a large enough effect; inconclusive = small, poorly fitted or top-dose-only effect, or another doubt; inactive = no such curve, though single readings can be large; an effect the other way counts as inactive or inconclusive. Unless noted, % is scaled to controls: 0 for no effect and ±100 for the full control effect; potency is read from the fitted curve at half-maximal effect.

SMILES	AmpC no deterg	Sm TGR block	AmpC inh detg
C#CCOCCOCCOCCNc1nc(N2CCN(C(=O)C([C@@H](C)CC)n3cc(C(N)CC(C)C)nn3)CC2)nc(N2CCN(C(=O)[C@H](CCC(=O)O)n3cc(C(N)[C@H](C)CC)nn3)CC2)n1 (some centres not stated)	184%	-25%	-5%
CC1(C)CC(=O)C(C=NCCN2CCN(C3CC(=O)N(c4ccc(Cl)c(Cl)c4)C3=O)CC2)=C(O)C1 (configuration not stated)	206%	25µM*	3%
CCc1ccc(CCC(=O)Nc2ccc(C)c(C)c2)o1	-21%	?	?
Cc1ccccc1OC(C)C(=O)NCCCN1CCOCC1 (configuration not stated)	11%	3%	-5%
O=C1c2cccc3c([N+](=O)[O-])ccc(c23)C(=O)N1CCc1ccccn1	-19%	?	3%
COc1ccc(NC(=O)CN(C)CC(=O)NC2CCCCC2C)cc1 (configuration not stated)	1%	-7%	-15%
CCOC(=O)CSc1nnc(COc2ccc3ccccc3c2)o1	20%	-7%	?
CC(=O)Nc1ccc(S(=O)(=O)NCc2ccc(C)n2C)cc1	-1%	14µM*	3%
Cc1cc(O)c(C(c2ccccc2)N2CCCCC2)c(=O)n1Cc1ccco1 (configuration not stated)	.	10µM*	0%
Cc1cc(N2CCCC2)nc2ccccc12	-11%	.	1%
O=C(OCc1nnc(-c2ccc(Cl)cc2)o1)c1ccc(O)cc1	-28%	-6%	-7%
CCn1cc([N+](=O)[O-])c(C(=O)N2CCCCCC2)n1	-9%	-21%	-8%
CCOc1ccc(C2C(C(=O)c3ccc(C)o3)=C(O)C(=O)N2c2nc(C)c(C(=O)OC)s2)cc1 (configuration not stated)	-30%	45µM*	-12%
Cc1nn(-c2ccccc2)c2nc(C(F)(F)F)[nH]c(=O)c12	-13%	-1%	?
CCOC(=O)C1CCN(c2c(Nc3ccc(C)c(C)c3)c(=O)c2=O)CC1	-3%	-8%	-7%
CCOc1ccc(N2CC(NS(=O)(=O)c3cccs3)CC2=O)cc1 (configuration not stated)	-15%	-24%	?
COC(=O)c1sc(N2C(=O)C(O)=C(C(=O)c3ccc(C)o3)C2c2ccc([N+](=O)[O-])cc2)nc1C (configuration not stated)	-9%	-15%	1%
O=C(Nc1nc(-c2ccc(Cl)s2)cs1)c1cccs1	?	-13%	-15%
N#C/C(=C/c1cccc(O)c1)C(=O)NCc1ccc(Cl)cc1	20µM*	-1%	-2%
O=C(CCCCCCCC(=O)c1ccccc1)c1ccccc1	-14%	1%	?
C/C(=C\c1cccc(Cl)c1Cl)C(=O)c1c(C)cc(C)[nH]c1=O	-1%	1%	-8%
CCCN1CCN(CCCNC(=O)c2ccc3nc(N4CCCCC4)sc3c2)CC1	1%	-12%	?
Cc1c(OC(=O)N(C)C)ccc2c1O/C(=C\c1ccco1)C2=O	21%	11µM*	5%
O=C(O)c1ccc(NC(=S)NC(=O)c2ccc(-c3ccc(Br)cc3)o2)cc1	-37%	32µM*	-4%
O=C(CC1C(=O)NCCN1CC1CCCCC1)NCc1ccc(Cl)cc1 (configuration not stated)	159%	?	4%
SMILES	AmpC no deterg	Sm TGR block	AmpC inh detg
O=C(NCc1csc(-c2cccs2)n1)c1ccsc1	-26%	-13%	-4%
COc1cc(C(=O)NN2C(=O)NC3(CCC(C)CC3)C2=O)ccc1OC(F)F (configuration not stated)	-7%	.	.
COCCCNC(=O)CS(=O)Cc1nc(-c2cccc(OC)c2)oc1C (configuration not stated)	8%	40µM*	-3%
CC1CCCCC1NC(=O)Cn1cc([N+](=O)[O-])ccc1=O (configuration not stated)	-16%	-22%	-7%
CC(=O)Nc1nc2n(n1)C(c1ccccc1)C=C(c1ccccc1)N2 (configuration not stated)	-21%	4µM*	-10%
CN(Cc1ccccc1)S(=O)(=O)c1csc(C(N)=O)c1	-13%	-7%	-7%
Cc1ccc(-c2csc3ncn(-n4c(C)ccc4C)c(=O)c23)o1	14%	6.3µM*	-8%
COc1cc(-c2nn3c(-c4ccco4)nnc3s2)cc(OC)c1OC	-10%	-1%	-11%
C#CCOCCOCCOCCNc1nc(N2CCN(C(=O)[C@H](CCCCN)n3cc(CCCC)nn3)CC2)nc(N2CCN(C(=O)[C@H](Cc3ccc(O)cc3)n3cc(CCO)nn3)CC2)n1	314%	35µM*	?
Cc1ccc(S(=O)(=O)c2c(Nc3cc(C)ccc3C)sc(C(=O)c3ccc4c(c3)OCO4)c2N)cc1	.	-16%	?
Cc1ccc(-c2cc(C(=O)Nc3ccccc3C)c3ccccc3n2)o1	-34%	10µM*	-9%
Cc1nnc(NC(=O)c2cc(-c3ccco3)nc3ccccc23)s1	-9%	7.9µM*	3%
COc1ccccc1NC(=O)C1=C(C)Nc2nc(SCc3cc(C)ccc3C)nn2C1c1ccccc1 (configuration not stated)	.	0%	-2%
O=C1NC(c2cccc([N+](=O)[O-])c2)=CCN1c1ccccc1O	-30%	45µM*	-9%
Cc1cc(C(=O)N/N=C/c2ccc(O)c(O)c2O)c(C)n1-c1ccccc1	-52%	40µM*	2%
CCC(=O)Oc1ccc(C/C(=N\O)c2ccc(O)cc2O)o1	-27%	7.9µM*	0%
O=C(Nc1nccs1)c1cc(-c2ccccc2)nc2ccccc12	-17%	1%	-4%
O=C(CCNS(=O)(=O)c1ccc(Cl)cc1)NCc1cccs1	-10%	-2%	-2%
Cc1ccc(N2C(=O)[C@@H]3C(c4ccc(F)cc4)=NO[C@@H]3C2=O)cc1	-20%	-8%	-3%
COC(=O)c1c(N)sc2c1CC(C)(C)OC2	-2%	1%	?
C#CCOCCOCCOCCNc1nc(N2CCN(C(=O)[C@H]([C@@H](C)CC)n3cc([C@@H](N)CC(C)C)nn3)CC2)nc(N2CCN(C(=O)[C@H](Cc3ccc(O)cc3)n3cc([C@@H](N)CC(C)C)nn3)CC2)n1	164%	0%	-2%
Cc1sc(NC(=O)c2ccccc2)c(C(c2ccccn2)N2CCN(CCO)CC2)c1C (configuration not stated)	350%	0%	-2%
CC(OC(=O)CNC(=O)C12CC3CC(CC(C3)C1)C2)C(=O)Nc1ccc(S(N)(=O)=O)cc1 (configuration not stated)	-22%	-4%	1%
COC(=O)C1C=C2c3cccc4[nH]cc(c34)CC2N(C)C1 (configuration not stated)	11%	10µM*	-6%
c1ccc(C(c2ccccc2)N2CCN(Cc3nc(-c4cnccn4)no3)CC2)cc1	132%	25µM*	8%
SMILES	AmpC no deterg	Sm TGR block	AmpC inh detg
Cc1ccc(NC(=O)CN(c2ccc(Cl)cc2)S(=O)(=O)c2cc([N+](=O)[O-])ccc2Cl)c(C)c1	?	-31%	6%
CN(CC(=O)Nc1ccccc1C(F)(F)F)Cc1c(O)ccc2ccccc12	-34%	1µM*	-14%
CC1C(=O)OC2C1CCC1(C)CCC(=O)C(C)C21 (configuration not stated)	59%	3.5µM*	-4%
COc1c(O)ccc(/C=N/NC(=O)c2ccc3c(c2)OCCO3)c1[N+](=O)[O-]	-42%	0%	4%
Cc1nc2c(c3c1[nH]c1ccccc13)C(O)CC(C)(C)C2 (configuration not stated)	-41%	-6%	-5%
N/C(=N\c1nc(CSc2ccc(Cl)cc2)cc(=O)[nH]1)Nc1ccccc1C(F)(F)F	-41%	.	0%
COc1cc(-c2cc(C(=O)Nc3cccc(S(=O)(=O)N(C)C)c3)c3ccccc3n2)cc(OC)c1OC	-14%	3%	0%
O=C(N/N=C/c1cc([N+](=O)[O-])cc([N+](=O)[O-])c1O)C(O)(c1ccccc1)c1ccccc1	-8%	-15%	?
CCC(=O)Nc1c(C)nn(-c2ccc(C)c(C)c2)c1C	-7%	1%	-1%
Cc1ccc(C)c(N2CCN(C(=O)CCS(=O)(=O)c3cc(Br)cc4c3N(C(=O)C3CC3)CC4)CC2)c1	.	0%	18%

Compound activity: PubChem, National Center for Advancing Translational Sciences (NCATS)
